Experimental data reported in PubChem BioAssay (NCATS).
Inconclusive results are not listed. A call without a number means that no potency is given here. The source made the active and inactive calls. Calls come from the whole dose curve; as a rule, active = well fitted inhibition curve with a large enough effect; inconclusive = small, poorly fitted or top-dose-only effect; inactive = no such curve, though single readings can be large or run the other way.

Key:
[1] = tested on: Zika virus NS2B-NS3 protease (unlinked complex); assay: Primary screen GU Rhodamine qHTS for Zika virus inhibitors: Unlinked NS2B-NS3 protease assay (AID 1347159); note: nearly all actives have a fitted effect of over 60% in size
How it was run: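 Buffer 10 mM Tris-HCl pH 8.0, 0.01% Tween 20. Unlinked protease 25 nM; compound preincubation 15 min, RT, protected from light. Substrate Rhod110, 1.5 microM; ~15% conversion in 15 min.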

[2] = tested on: Zika virus NS2B-NS3 protease (linked construct); assay: Primary screen NINDS Rhodamine qHTS for Zika virus inhibitors (AID 1347160); note: nearly all actives have a fitted effect of over 55% in size
How it was run: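 Aprotinin served as in-plate control. Conditions: 25 nM linked NS2B-NS3, pH 8.0 Tris buffer, titrated compounds, 15 min preincubation and 15 min reaction with 1.5 microM Rhod110 substrate at room temperature.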
Potency is the fitted concentration of half-maximal effect.

With `Cc1ccnn1-c1ccc(C(=O)N2CCN(S(=O)(=O)c3ccc(Cl)c(C(F)(F)F)c3)CC2)cc1` the Potency [1] was “inactive” and the Potency [2] was “inactive”.
In the case of `C=C(C)C(=O)O[C@H]1C[C@@](C)(O)C2(O)CCC(C)(/C=C3/OC(=O)C(COC)=C31)O2` (stereo partly drawn), the Potency [1] is reported as “inactive” and the Potency [2] is reported as “inactive”.
`CC1(C)CC[C@]23CO[C@@]4(CCC5[C@@]6(C)CC[C@H](O[C@@H]7OC[C@H](O[C@@H]8O[C@H](CO)[C@@H](O)[C@H](O)[C@H]8O[C@@H]8OC[C@@H](O)[C@H](O)[C@H]8O)[C@H](O)[C@H]7O)[C@@](C)(CO)C6CC[C@@]5(C)[C@]4(C)CC2=O)[C@@H]3C1` (stereo partly drawn) was tested, and the Potency [1] was “inactive” and the Potency [2] was “inactive”.
For `CC(=O)Nc1nc(C)c(-c2nc(N3CCCC(O)C3)no2)s1` (stereo not drawn), the Potency [1] was “inactive” and the Potency [2] was “inactive”.
In the case of `Cc1ccc(C2(C(=O)N3CCC(n4nc(-c5ccccc5)oc4=O)CC3)CC2)cc1`, the Potency [1] is reported as “inactive” and the Potency [2] is reported as “inactive”.
In the case of `CCC/C=C\C=C/CCc1cc(O)c([C@@H]2O[C@H](CO)[C@@H](O)[C@H](O)[C@H]2O)c(O)c1C(=O)OC`, the Potency [1] is reported as “inactive” and the Potency [2] is reported as “inactive”.
In the case of `Cc1cc2c(c(=O)o1)C=C1CC[C@H]([C@H](C)Cn3cnc(=N)c4[nH]cnc43)C[C@@H]1O2`, the Potency [1] is reported as “inactive” and the Potency [2] is reported as “inactive”.
With `CC#CCn1c(N2CCCC(N)C2)nc2c1c(=O)n(Cc1nc(C)c3ccccc3n1)c(=O)n2C` (stereo not drawn) the Potency [1] was “inactive” and the Potency [2] was “inactive”.
For `CC(C)c1c(O)ccc2c1CC[C@H]1C(C)(C)CCC[C@]21C`, the Potency [1] was 14.1 µM (active) and the Potency [2] was 22.4 µM (active).
